Measured values published in PubChem BioAssay (NCI).
Compounds without any hit were thinned out: in the full panel of roughly 83,000, 20% have a hit.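 Cell lines were cultured in 96-well plates, exposed to a single compound concentration, and assessed for percent growth 48 hours later.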 Activity calls are given as the source filed them. The calls were made as follows: active = growth percent below 10; inactive = the rest.

What was measured:
Experiment in all cases: NCI-60 one-dose screen, 48 h (100 = growth as untreated, 0 = no growth, -100 = all killed)
NCI-H23 lung = conditions: 10 µM unless noted
NCI-H226 lung = conditions: 10 µM unless noted
DU-145 prostate = conditions: 10 µM unless noted
MDA-MB-231 breast = conditions: 10 µM unless noted
SF-268 CNS = conditions: 10 µM unless noted
M14 melanoma = conditions: 10 µM unless noted
HCT-15 colon = conditions: 10 µM
HT29 colon = conditions: 10 µM unless noted
PC-3 prostate = conditions: 10 µM unless noted
UACC-62 melanoma = conditions: 10 µM unless noted
LOX IMVI melanoma = conditions: 10 µM unless noted
SK-MEL-28 melanoma = conditions: 10 µM unless noted
OVCAR-8 ovarian = conditions: 10 µM unless noted
OVCAR-5 ovarian = conditions: 10 µM unless noted
SK-OV-3 ovarian = conditions: 10 µM unless noted
OVCAR-3 ovarian = conditions: 10 µM unless noted
NCI/ADR-RES ovarian = conditions: 10 µM unless noted
SW-620 colon = conditions: 10 µM unless noted
MCF7 breast = conditions: 10 µM unless noted
KM12 colon = conditions: 10 µM unless noted

Measured: growth

CC(/C=N/N=C(N)N)=N\N=C(N)N
inactive: NCI-H23 lung 68.9% | NCI-H226 lung 95.8% | DU-145 prostate 65.5% | MDA-MB-231 breast 80.2% | SF-268 CNS 50.3% | M14 melanoma 80.3% | HCT-15 colon 100% | HT29 colon 65.9% | PC-3 prostate 101% | UACC-62 melanoma 86.7% | LOX IMVI melanoma 67% | SK-MEL-28 melanoma 87.1% | OVCAR-8 ovarian 58.4% | OVCAR-5 ovarian 82.1% | SK-OV-3 ovarian 84.9% | OVCAR-3 ovarian 57.7% | NCI/ADR-RES ovarian 24.9% | SW-620 colon 70.6% | MCF7 breast 76.8% | KM12 colon 40.9%

Nc1nc(N)c(-c2ccc(Cl)c(Cl)c2)c(/C=C/c2ccc(S(=O)(=O)F)cc2)n1
inactive: NCI-H23 lung 106% | NCI-H226 lung 114% | DU-145 prostate 96.7% | MDA-MB-231 breast 104% | SF-268 CNS 97.4% | M14 melanoma 89.4% | HCT-15 colon 77.9% | HT29 colon 59.4% | PC-3 prostate 65% | UACC-62 melanoma 79.1% | LOX IMVI melanoma 69.1% | SK-MEL-28 melanoma 98.1% | OVCAR-8 ovarian 81.6% | OVCAR-5 ovarian 80.8% | SK-OV-3 ovarian 97.2% | OVCAR-3 ovarian 95.4% | NCI/ADR-RES ovarian 105% | SW-620 colon 78.5% | MCF7 breast 73.5% | KM12 colon 86.8%

COc1ccc(-c2ccc(OC)c(OC)c2OC)cc1
inactive: NCI-H23 lung 46.1% | NCI-H226 lung 86.7% | DU-145 prostate 13.8% | MDA-MB-231 breast 43.8% | SF-268 CNS 51.5% | HCT-15 colon 27.1% | PC-3 prostate 18.3% | UACC-62 melanoma 34.4% | LOX IMVI melanoma 16.5% | SK-MEL-28 melanoma 49.6% | OVCAR-8 ovarian 21.7% | OVCAR-5 ovarian 58% | SW-620 colon 11.6% | MCF7 breast 19.3% | KM12 colon 29.2%
active: M14 melanoma 3.01% | HT29 colon -4.61% | SK-OV-3 ovarian 7.71% | OVCAR-3 ovarian -25% | NCI/ADR-RES ovarian -20%
